# Assay results taken from PubChem BioAssay (NCATS).
# Inconclusive results are not listed. Activity calls are given as the source filed them. Calls come from the whole dose curve; as a rule, active = well fitted inhibition curve with a large enough effect; inconclusive = small, poorly fitted or top-dose-only effect; inactive = no such curve, though single readings can be large or run the other way.
# Assay: BET inhibitor-based combinations targeting novel dependencies in MECOM-rearranged (r) AML: MV-4-11 cell line (AID 2202233); note: nearly all actives have a fitted effect of over 45% in size
# Conditions: MV-4-11 AML viability, CellTiter-Glo luminescence, 48 h; series mostly up to 46 µM
# Procedure, shortened: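 Cells were plated at 500 per well and exposed to each drug across an 11-point dose range for 48 hr at standard incubator conditions. Viability was read by CellTiter-Glo luminescence, and activity was expressed as AUC and per-cell-line Z-transformed AUC.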
# Potency is the fitted concentration of half-maximal effect.
row,SMILES,Potency
1,O=C(Nc1ccccc1)Nc1ccc(-c2ccc(C(=O)[C@@H]3CCC[C@H]3C(=O)O)cc2)cc1,inactive
2,CO[C@H]1O[C@@H]2O[C@@]3(C)CC[C@H]4[C@H](C)CC[C@@H]([C@H]1C)[C@@]24OO3,4.17 µM (active)
3,CCOC(=O)[C@H](CCc1ccccc1)N[C@H]1CCc2ccccc2N(CC(=O)O)C1=O,7.42 µM (active)
4,COc1ccccc1C(=O)Nc1cc2c(cc1N1CCNC[C@H]1C)n(C)c(=O)n2C,5.9 µM (active)
5,CSC[C@H]1CN(Cc2c[nH]c3c(N)ncnc23)C[C@@H]1O,inactive
6,CCOc1cc(/C=C2/C(=O)N(c3ccccc3)N=C2C)cc(Cl)c1OCC(=O)OC,20.9 µM (active)
7,N#CC(c1ccnc(NCCc2cccnc2)n1)c1nc2ccccc2s1 (centres undefined),6.61 µM (active)
8,C=C1[C@H](OC(=O)/C=C(\C)CC)C[C@@H](C(C)C)[C@@H]2[C@H]([C@@H](C)OC(C)=O)C(=O)C[C@@H]12,18.6 µM (active)
9,O=c1cc(N2CCOCC2)oc2c(-c3ccc4c(c3)OCCO4)csc12,2.09 µM (active)
10,C[C@@H]1N=C(N)NC(N(C)C)=N1,inactive
11,Cc1noc(C)c1-c1ccc(-c2cc(C(N)=O)c(NC(N)=O)s2)c(O[C@H]2CCNC2)c1,inactive
12,CCN(C(=O)c1ccccc1OC)c1cc2c(cc1N1CCNC[C@H]1C)n(C)c(=O)n2C,inactive
13,CC(C)=CCC/C(C)=C/CC/C(C)=C/CSc1ccccc1C(=O)O,11.8 µM (active)
14,Cc1ccc(Sc2ccccc2N2CCNCC2)c(C)c1,20.9 µM (active)
